Compound activity: PubChem BioAssay, Corson Lab, School of Medicine, Indiana University
This excerpt belongs to a sample that is enriched for hits.
FECH inh: inhibitors of human ferrochelatase. purified FECH, Ni-mesoporphyrin absorbance 550 nm. calls only at 10 µM (by protocol). 20,000 tested, 3.3% active;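 active = enzyme reaction rate more than 3 SD below the solvent-only control wells on the same plate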;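 also: lower slope than DMSO wells means FECH inhibition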
Target sequence (P22830 whole entry, looked up): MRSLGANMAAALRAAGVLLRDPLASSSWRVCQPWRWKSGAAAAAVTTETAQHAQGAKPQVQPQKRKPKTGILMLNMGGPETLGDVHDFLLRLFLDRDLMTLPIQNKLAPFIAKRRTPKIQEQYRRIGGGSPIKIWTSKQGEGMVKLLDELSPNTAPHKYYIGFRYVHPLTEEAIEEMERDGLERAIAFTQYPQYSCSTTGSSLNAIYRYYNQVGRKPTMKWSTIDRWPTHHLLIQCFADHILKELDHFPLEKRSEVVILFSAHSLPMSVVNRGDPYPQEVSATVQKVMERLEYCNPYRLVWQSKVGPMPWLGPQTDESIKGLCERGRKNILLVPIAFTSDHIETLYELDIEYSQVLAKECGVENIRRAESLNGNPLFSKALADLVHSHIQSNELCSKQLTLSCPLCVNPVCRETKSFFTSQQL
Of the large screens only hits and unclear results are named; the others gave an inactive call.

CCn1c(C(O)c2ccccc2)n[nH]c1=O (stereo not given)	none
CCc1nc(OCC(=O)NC(C)c2ccccc2)c2c(-c3ccc(F)cc3)noc2n1 (stereo not given)	none
COCCNC(=O)CN1c2ccc(Br)cc2-c2ccccc2S1(=O)=O	FECH inh active
CS(=O)(=O)N1CCN(c2cc(-c3cccc(F)c3)ncn2)CC1	none
CN1CCN(C(=O)c2ccc3oc(=O)n(Cc4ccccc4)c3c2)CC1	none
Cc1cc(C(=O)N(Cc2ccsc2)CC(C)C)n[nH]1	none
CCc1ccccc1NS(=O)(=O)c1cc(N2C(=O)CCS2(=O)=O)ccc1C	none
Cc1ccc(S(=O)(=O)N2CCC(CC(=O)N3CCN(c4ccccc4)CC3)CC2)cc1	none
CC(C)(C)CNC(=O)c1[nH]cnc1C(=O)NC1CCC(O)CC1 (stereo not given)	none
CSc1cccc(NC(=O)CN2CCCN(Cc3cccc(C)c3)S2(=O)=O)c1	none
CCN(CCN(C)C)c1ncc(NS(=O)(=O)c2cccc(F)c2)cc1C(=O)O	none
Cc1ccc(Nc2nc(NCCC(C)C)nc3c2cnn3-c2ccccc2)cc1	none
COC(=O)c1ccc(NC(=O)CN2CCCN(Cc3ccccc3)S2(=O)=O)cc1	none
CCc1nc2nc(C)[nH]n2c(=O)c1NC(=O)Nc1cc(C)ccc1OC	none
O=C(NCCCN1CCN(c2ccc(F)cc2)CC1)C1CCCN1c1nnc(N2CCCC2=O)s1 (stereo not given)	FECH inh active
CCN1C(SCC(=O)NCc2ccc(C)cc2)=NS(=O)(=O)c2ccccc21	FECH inh active
Cc1ccc(C(C)NC(=O)CN2CCC(O)(Cn3ccnc3)CC2)cc1 (stereo not given)	none
COc1ccc(CNc2nc3nc(CNc4ccc(Cl)cc4)cc(=O)n3[nH]2)cc1	none
CCOc1ccc(CNS(=O)(=O)c2cc(C(=O)N3CCCC3)cs2)cc1	none
CCCC(=O)Nc1cc(C)nn1-c1ncnc2c1cnn2-c1ccc(Cl)cc1	none
COc1ccc(NC2=NC(C(=O)NCCc3ccccc3)CC(=O)N2)cc1 (stereo not given)	none
CCS(=O)(=O)N1CCN(c2cc(-c3cccc(C)c3)ncn2)CC1	FECH inh active
O=c1cc(CNc2ccc(Br)cc2)nc2nc(NCc3ccc(F)cc3)[nH]n12	none
O=C1CC(c2ccncc2Cl)c2ccc(N3CCNC3=O)cc2N1 (stereo not given)	none
COc1ccc(OCc2nc(C(=O)N3CC4(C)CN(C)CC(C)(C3)C4)co2)cc1	FECH inh active
Cc1nc2nc[nH]n2c(=O)c1NC(=O)NCc1ccccc1	none
O=C(O)c1ccccc1-c1c(-c2ccccc2)ncn1CC1COCCO1 (stereo not given)	none
CC(=O)c1ccc(NC(=O)CN2CCCN(Cc3ccccc3)S2(=O)=O)cc1	none
Cc1cc(C)c2[nH]c(C(=O)N3CCOC(c4ccc(F)cc4)C3)c(C)c2c1 (stereo not given)	none
O=S(=O)(Nc1nc2n(n1)C(c1c(F)cccc1Cl)C=C(c1ccccc1)N2)c1ccccc1 (stereo not given)	FECH inh active
Cc1ccc(C2=CC(c3c(F)cccc3Cl)n3nc(NS(C)(=O)=O)nc3N2)cc1 (stereo not given)	FECH inh active
Cc1c(Cl)cccc1NC(=O)CN1CCCN(Cc2ccccc2Cl)S1(=O)=O	FECH inh active
CCc1[nH]c2ccc(CNC(=O)C3CCCCCN3C)cc2c1C (stereo not given)	none
COc1ccc(Cl)cc1Nc1c(-c2ccc3c(c2)CCCC3)c(=O)c1=O	none
CC(C)CC1(CO)CCCN(C(=O)c2cccc(C#CC(C)(C)O)c2)C1 (stereo not given)	FECH inh active
O=C(NCC1CCN(Cc2cccc(Cl)c2)C1)c1ccsc1 (stereo not given)	none
Cc1ccc(CN2CCCN(CC(=O)Nc3cc(C)ccc3C)S2(=O)=O)cc1	none
CC/C=C\CCCN1CCC2(CC1)CNC(=O)C2	none
Cc1ccc(C2=CC(c3ccccc3Cl)n3nc(NS(C)(=O)=O)nc3N2)cc1 (stereo not given)	none
CC(C)(O)C#Cc1cccc(C(=O)N2CCc3nc[nH]c3C2)c1	none
CCN1CCN(C(=O)c2ccc3oc(=O)n(Cc4ccc(C)cc4)c3c2)CC1	none
Cc1cc(N2CCCN(C(=O)CSc3ncccn3)CC2)ccn1	none
O=C(Nc1nc2n(n1)C(c1ccc(Cl)cc1)C=C(c1ccccc1)N2)c1cccnc1 (stereo not given)	FECH inh active
CCN1CCN(c2nc(Nc3ccc(F)cc3)c3cnn(-c4ccccc4)c3n2)CC1	none
Cc1ccc(C(C)NC(=O)CN2CCS(=O)(=O)CC2)cc1 (stereo not given)	none
O=C(NCCCc1ccccn1)c1ccc(-c2cccnc2)nc1	none
CCc1cc(Sc2ccc(NC(=O)CC(C)C)cc2)n2ncnc2n1	none
COc1ccc(-n2c(CN3CCN(S(=O)(=O)c4cc(F)cc(F)c4)CC3)nc3cccnc32)cc1	none
COc1ccc(-c2noc(COc3cccnc3N)n2)cc1	none
Cc1cccc(CN2CCN(CC(=O)Nc3ccc(C)cc3C)S2(=O)=O)c1	none
CCOc1ccc(N(Cc2nc3nc(C)cc(C)n3n2)C(=O)c2cccc(Cl)c2)cc1	none
CCOc1ccc(S(=O)(=O)N2CCN(c3nc(C)cc(N4CCCC4)n3)CC2)cc1	none
Cc1cc(C)n(CCNC(C)COc2ccccc2)c(=O)n1 (stereo not given)	none
c1cc(-c2ccc(-c3nccn3Cc3ccc4c(c3)OCO4)o2)[nH]n1	none
COc1ccccc1NC(=O)CSc1nnc(-c2ccccc2NC(=O)c2ccccc2)c(=O)[nH]1	none
CS(=O)(=O)N1CCN(c2cc(-c3ccc(F)cc3)ncn2)CC1	FECH inh active
CCc1ccc2c(c1)-c1ccccc1S(=O)(=O)N2CC(=O)N1CCN(C)CC1	FECH inh active
